# Rows were chosen to be rich in hits. Some 1.4% of all compounds tested hit in one or more screens of this group.
# mIDH1 inhibitor: qHTS for Inhibitors of mutant isocitrate dehydrogenase 1 (IDH1): qHTS. Potency, µM (titrated, usually from 76.6 µM), inactives show at the top dose activity change, negative = inhibition, usual class: inhibitors. 390,000 tested, 0.093% active. IDH1-R132H enzyme, NADPH consumption, diaphorase/resazurin fluorescence; also: potency is read from the fitted curve at half-maximal effect; nearly all actives have a fitted effect of over 65% in size
#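 IDH1-R132H (0.5 ug/mL dispensed) in pH 7.5 Tris buffer was preincubated 30 min with compound, then given a substrate mix of 0.016 mM NADPH and 2 mM alpha-KG for 80 min at room temperature; remaining NADPH was read by diaphorase/resazurin fluorescence.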
# GLS inh: qHTS for Inhibitors of Glutaminase (GLS) | Glutaminase kidney isoform, mitochondrial (Homo sapiens), O94925 | AID 624170, 2012 | GLS enzymatic activity, qHTS titration | Potency, µM (series often up to 45.5 µM), inactives show top-dose activity change, negative = inhibition, most hits filed as inhibitors | 410,000 tested, 0.21% active; also: potency is read from the fitted curve at half-maximal effect
#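 Assay buffer: 45 mM KH2PO4 pH 8.2, 0.02% Tween-20. hKGA acts on L-glutamine (1 mM solution added); product glutamate is reported by an oxidase/peroxidase Amplex Red coupling, with fluorescence taken at baseline and 30 min.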
# TrxR1 substrate: qHTS Assay for Substrates of Mammalian Selenoprotein Thioredoxin Reductase 1 (TrxR1): qHTS; Thioredoxin reductase 1, cytoplasmic (Rattus norvegicus), O89049; purified TrxR1 substrate turnover, NADPH consumption readout; Potency, µM (doses to about 114 µM), for inactives: at the top dose activity change, negative = substrate turnover; 390,000 tested, 0.01% active; also: potency is read from the fitted curve at half-maximal effect; nearly all actives have a fitted effect of over 50% in size
#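 Rat TrxR1, dispensed at 90 nM, was prereduced with 400 uM NADPH (final) for 5 min at ~22 deg C, then incubated with compound 15 min before 400 uM selenite. A first-read NADPH fluorescence drop versus no-compound background flagged substrates.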
# rTrxR1 inhibitor: qHTS Assay for Inhibitors of Mammalian Selenoprotein Thioredoxin Reductase 1 (TrxR1): qHTS | recombinant rTrxR1, NADPH fluorescence consumption, selenite substrate | AID 588453, 2011 | Thioredoxin reductase 1, cytoplasmic (Rattus norvegicus), O89049 | 390,000 tested, 1% active | Potency, µM (titrated, usually from 114 µM), without a hit: at the top dose activity change, negative = inhibition, usual class: inhibitors; also: potency is read from the fitted curve at half-maximal effect; nearly all actives have a fitted effect of over 65% in size
#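 Rat TrxR1 (90 nM in the dispensed reagent) was pre-reduced with 400 uM NADPH for 5 min at room temperature, then incubated with compound for 15 min. After 400 uM selenite was added, NADPH fluorescence (Ex 340/Em 450 nm) was followed for 8 min.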
# LDHA inh: qHTS assay for inhibitors of human lactate dehydrogenase; purified LDHA, NADH/diaphorase-resazurin fluorescence; hits give low values; activity change, % (values are at about 110 or 230 µM); 480,000 tested, 0.15% active; AID 1347041, 2019; in the data active = activity change below about -30%; inconclusive = mostly about -25% to -30%;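 also: plate controls were DMSO wells for no effect and wells without enzyme for full effect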
#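 Enzyme activity of human lactate dehydrogenase 5 (2 nM; 0.06 mM NADH, 0.2 mM pyruvate, 5 min, RT) is measured via a resazurin/diaphorase fluorescence readout of residual NADH.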
# PKM2 activator: qHTS Assay for Activators of Human Muscle isoform 2 Pyruvate Kinase; Pyruvate kinase PKM (Homo sapiens), P14618; purified PKM2, Kinase-Glo ATP luminescence, activation; response scale: 0% is enzyme alone, no compound; 260,000 tested, 0.34% active; Potency, µM (top dose mostly 57.5 µM), without a hit: at the top dose activation, hits mostly activators; also: potency is read from the fitted curve at half-maximal effect; nearly all actives have a fitted effect of over 55% in size
# Target sequence (P14618 whole entry, looked up, canonical isoform): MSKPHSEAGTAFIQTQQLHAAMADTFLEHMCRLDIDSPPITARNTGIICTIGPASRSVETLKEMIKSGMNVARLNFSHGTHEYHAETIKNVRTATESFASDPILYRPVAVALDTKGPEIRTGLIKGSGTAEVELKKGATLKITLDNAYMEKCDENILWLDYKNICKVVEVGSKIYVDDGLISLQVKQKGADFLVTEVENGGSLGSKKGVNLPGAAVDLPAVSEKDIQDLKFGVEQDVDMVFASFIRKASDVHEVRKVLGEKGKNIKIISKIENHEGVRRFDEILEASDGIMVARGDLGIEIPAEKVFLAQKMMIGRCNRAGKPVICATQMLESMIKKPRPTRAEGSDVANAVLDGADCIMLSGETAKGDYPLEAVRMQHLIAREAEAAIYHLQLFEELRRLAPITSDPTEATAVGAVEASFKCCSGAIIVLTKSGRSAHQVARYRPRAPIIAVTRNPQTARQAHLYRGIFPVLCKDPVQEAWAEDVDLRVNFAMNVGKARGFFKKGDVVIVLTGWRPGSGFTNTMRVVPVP
#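 Purified hPK-M2 (>95%) run at intermediate activity with 0.1 mM ADP and 0.5 mM PEP in 50 mM imidazole pH 7.2, KCl, MgCl2; 1 h room temperature. ATP formed read by Kinase-Glo luminescence; normalized to uninhibited and no-enzyme controls.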
# Active calls of the source: *; ? = inconclusive; · = not tested or not shown; [ ] = remark or other dose. Unless noted, calls follow the shape of the dose curve; as a rule, active = well fitted curve in the direction sought with a large enough effect; inconclusive = small, poorly fitted or top-dose-only effect, or another doubt; inactive = no such curve, though single readings can be large; an effect the other way counts as inactive or inconclusive. Unless noted, % is scaled to controls: 0 for no effect and ±100 for the full control effect.
SMILES,mIDH1 inhibitor,GLS inh,TrxR1 substrate,rTrxR1 inhibitor,LDHA inh,PKM2 activator
Nc1nc(Br)c2c(F)cccc2c1-c1ccc(Cl)cc1,8%,0%,13%,5.6µM*,3,6%
COC(=O)/C(C(C)=O)=C(\C=C\N(C)C)N(C)C,2%,-4%,-11%,-20%,-8,0%
c1coc(C2Nc3cccc4cccc(c34)N2)c1,·,·,·,·,13,1%
COc1cc(/C=C/C(=O)OCC(=O)Nc2cc(C)c(C)cc2[N+](=O)[O-])ccc1O,-1%,6%,3%,10%,0,0%
Cc1ccc2[nH]c(=O)c(CN(CCCO)Cc3nnnn3Cc3ccccc3)cc2c1,·,·,5%,20µM*,-2,·
S=c1[nH]nc(-c2cc(-c3ccccc3)n[nH]2)n1/N=C/C=C/c1ccco1,-1%,4µM*,9%[57.1 µM],?,-2,5%
Cc1ccc(S(=O)(=O)N2CCN(C(=O)CCn3nc(C)c(C)c3C)CC2)cc1C,5%,-2%,-3%,-1%,-4,7.9µM*
COc1ccc(NC(=O)c2cc3cccc(OC)c3oc2=Nc2ccc(C(=O)O)cc2)cc1OC,0%,6.3µM*,-1%,5%,2,1%
Cc1occc1-c1nnc(SCC(=O)Nc2ccc3c(c2)OC2(CCCCC2)O3)o1,·,·,·,·,7,·
CSCCC(NC(C)=O)C(=O)Oc1ccc2c3c(c(=O)oc2c1)CCCC3 (stereo not given),8%,23%,583%,50µM*,0,8%
Cc1ccc(C(c2cc(Cl)c3cccnc3c2O)N2CCN(C)CC2)cc1 (stereo not given),-2%,?,6%,4.5µM*,4,25%
Cc1cc2[nH]c(=O)c(=O)[nH]c2cc1S(=O)(=O)Nc1cccc(Cl)c1C,-7%,3%,15%,38%,-11,16µM*
CS(=O)(=O)Nc1ccc(C2=NN(C(=O)c3ccco3)C(c3ccc(F)cc3)C2)cc1 (stereo not given),-1%,8%,-2%,13%,-4,13µM*
COc1ccc(/C=C/C(=O)c2ccc([N+](=O)[O-])o2)cc1,-3%[38.3 µM],-6%,-3%,?,4,·
O=C(c1ccco1)N1CCc2ccccc21,-5%,5%,2%,12%,-1,-12%
N#CCC(=O)Nc1ccc(C(=O)NNC(=S)NC2CCCCC2)cc1,3%,18µM*,16%[57.1 µM],26%[57.1 µM],0,·
O=C1c2c(O)cccc2Cc2cccc(O)c21,11%,-6%,5%[57.1 µM],5%[57.1 µM],1,·
CCCCn1c(SCC(=O)c2ccc3c(c2)OCCO3)nnc1-c1ccco1,4%,4%,-4%,7.1µM*,-2,5%
CSC1=NC=C(C#N)C2=NC(c3c(Cl)cccc3Cl)NN12 (stereo not given),·,11µM*,·,·,-6,·
O=C1C(=O)N(CCCc2ccccc2)c2ccccc21,-2%,2%,3%,5%,1,?
O=C(/C=C/c1ccc(-c2cc(Cl)ccc2Cl)o1)c1ccccc1,·,·,·,·,-3,·
CCN(Cc1ccc(OC)c(F)c1)C(=O)c1oc2ccccc2c1COC,3%,3%,-4%,2%,-18,-2%
COc1ccc(CCNC(=O)c2ccc(CN3CCC(Cc4ccccc4)CC3)cc2)cc1,3%,-2%,-4%,1%,-1,-5%
COCC(=O)n1nc(NCc2ccccc2Cl)nc1NCc1ccccc1Cl,·,·,·,·,-49*,·
COc1ccccc1NC(=O)CCCCCN1C(=O)c2cccc([N+](=O)[O-])c2C1=O,10%,10%,-14%,-4%,-5,-9%
SMILES,mIDH1 inhibitor,GLS inh,TrxR1 substrate,rTrxR1 inhibitor,LDHA inh,PKM2 activator
COc1cccc(Cn2c(=O)c3sccc3n(CC(=O)N(C)C3CCCCC3)c2=O)c1,·,·,·,·,-9,·
c1cc(C(c2nnnn2C2CCCC2)N2CCOCC2)ccn1 (stereo not given),4%,10%,7%,14µM*,-1,-3%
O=C(CCc1cccs1)N(Cc1cccnc1)C1CC1,·,·,·,·,9,·
Cc1ccc(C2Nc3cccc4cccc(c34)N2)s1,14%,17%,-8%,22µM*,19,0%
CCN(CC)C(=O)c1ccc(-n2nc(C)c(-c3ccc(C)cc3)c2NC(C)=O)cc1,·,·,·,·,-9,·
Cc1ccc(CS(=O)Cc2ccc(C(=O)NC3CCCC(C)C3C)o2)cc1 (stereo not given),3%,0%,8%,45µM*,-6,·
CC1CCCC(NC(=O)NC(=O)CCl)C1C (stereo not given),-10%,2%,0%,7.9µM*,-2,-8%
COc1ccc(Cl)cc1NC(=O)c1c(NCc2ccc(C)o2)sc2c1CCC(C)C2 (stereo not given),-21%,8%,1%[57.1 µM],-15%[57.1 µM],-1,·
Cc1cc(C(c2nnnn2Cc2ccccc2)N2CCOCC2)c(C)n1-c1ccc2c(c1)OCO2 (stereo not given),6%,-10%,7%,7.9µM*,19,23%
CCOC(=O)c1c(NC(=S)NC)sc2c1CC(C)(C)SC2,3%,-1%,2%,11µM*,-6,3%
C/C(=N\Nc1ccc(C(=O)O)cc1)c1ccc2c(c1)Nc1ccccc1S2,6%,18µM*,-1%,-9%,-5,-3%
CC(C)(C)c1ccc(C(=O)Nc2ccc(Oc3ccc(Cl)cc3Cl)cc2)cc1,·,·,·,·,2,·
O=C(CC(c1ccco1)S(=O)(=O)c1ccccc1)c1ccc(F)cc1 (stereo not given),11%,2%,8%,50µM*,-4,29%
O=C(O)Cc1ccc2ccc3ccccc3c2c1,2%,2%,10%,15%,1,·
Cc1ccc(S(=O)(=O)NC2OC(=O)C(Cl)=C2Cl)cc1 (stereo not given),-3%,34%,-2%,10µM*,-5,-1%
Cc1ccc2c(C)nc(Nc3nccc(C)n3)nc2c1,·,·,·,·,2,·
O=C(c1ccco1)N1CCN(Cc2csc(-c3ccccc3Cl)n2)CC1,7%,-6%,1%,71µM*,-2,12%
O=[N+]([O-])c1ccc(S(=O)(=O)Nc2nnc(C(F)(F)F)s2)cc1,16%,23%,-13%,6.3µM*,0,-6%[11.5 µM]
Cc1cc(-c2cc(-c3ccc(Cl)cc3)nc(N)c2C#N)co1,7%,3%,42%[57.1 µM],?,2,?
CCCc1nc2c(=O)n(C)c(=O)nc-2n(C)n1,24%,3%,?,-101%,40,-1%

# High-throughput results as filed in PubChem.
